Source: PubChem BioAssay (EPA / NIEHS)
The source made the active and inactive calls. How the source made its calls: active means hit-call score of the fitted dose curve at least 0.9, where 1 is the maximum; inactive means score below 0.9.

Columns and labels:
[1] = ATG_CRE_CIS: Attagene CIS-FACTORIAL HepG2 Assay for human cAMP Responsive Element (CRE) binding protein 3 (AID 2282926); conditions: HepG2 CRE cis-reporter, Attagene multiplexed mRNA; actives raise or lower the signal
How it was run: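 Multiplexed transcription-unit reporters transfected into HepG2; 24 h dosing; RT-PCR/capillary electrophoresis fluorescence read-out; bidirectional fit vs DMSO.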

[2] = target: CCAAT/enhancer-binding protein beta (Homo sapiens) (UniProt P17676); experiment: ATG_C_EBP_CIS: Attagene CIS-FACTORIAL HepG2 Assay for human CCAAT/Enhancer Binding Protein (C/EBP) beta (AID 2282927); conditions: HepG2 Attagene cis-factorial transcription factor reporter; actives raise or lower the signal
How it was run: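 Endogenous C/EBPb-driven reporter transcripts measured in transfected human HepG2 cells at 24 h via RT-PCR and capillary electrophoresis of labelled fragments. Activity fitted in both directions relative to DMSO baseline.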

[3] = ATG_CMV_CIS: Attagene CIS-FACTORIAL HepG2 Assay for human CMV (Internal Marker) (AID 2282928); conditions: HepG2 CMV promoter reporter, transcription factor profiling; actives raise or lower the signal;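 further: endpoint acts as a background internal control marker rather than a target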
How it was run: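 HepG2 cells transiently transfected with multiple cis-regulated reporter units; 24 h compound exposure. Reporter mRNA quantified by RT-PCR, 6-FAM primer-extension labeling, HpaI digestion and capillary electrophoresis; bidirectional fitting against DMSO baseline.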

[4] = ATG_DR4_LXR_CIS: Attagene CIS-FACTORIAL HepG2 Assay for human Liver X Receptor (LXR), DR4 submotif (AID 2282929); conditions: HepG2 Attagene DR4 cis-reporter, mRNA transcription; actives raise or lower the signal
How it was run: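 DR4 cis-reporter in HepG2, 24 h exposure. Detection: RT-PCR, 6-FAM labelling, CE fragment analysis. Endpoint fitted bidirectionally, DMSO = baseline.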

[5] = target: Aryl hydrocarbon receptor (Homo sapiens) (UniProt P35869); experiment: ATG_Ahr_CIS: Attagene CIS-FACTORIAL HepG2 Assay for human Aryl Hydrocarbon Receptor (Ahr) (AID 2282930); conditions: HepG2 AhR cis-factorial reporter transcription; actives raise or lower the signal
How it was run: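 Reporter mRNA levels, quantified by RT-PCR and fluorescent capillary electrophoresis, reflect endogenous AhR transcriptional activity in HepG2 cells carrying transfected cis-promoter reporter constructs. Readout at 24 h post-dose; gain or loss fitted against DMSO baseline.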

[6] = ATG_AP_1_CIS: Attagene CIS-FACTORIAL HepG2 Assay for human Activator Protein 1 (AP-1) (AID 2282931); conditions: HepG2 Attagene cis-factorial AP-1 reporter mRNA; actives raise or lower the signal
How it was run: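 Cis-regulated reporter units transiently expressed in HepG2 report endogenous transcription-factor activity. Signal: reporter mRNA at 24 h, via RT-PCR and fluorescent capillary electrophoresis. Endpoint derived by bidirectional fitting, DMSO as negative control.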

[7] = ATG_AP_2_CIS: Attagene CIS-FACTORIAL HepG2 Assay for human Activator Protein 2 (AP-2) (AID 2282932); conditions: HepG2 AP-2 cis-reporter, Attagene transcription factor profiling; actives raise or lower the signal
How it was run: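 Step one: transient transfection of HepG2 with reporter transcription units. Step two: 24 h chemical exposure. Step three: RNA extraction, RT-PCR, labelled fragment analysis by capillary electrophoresis; DMSO serves as baseline.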

[8] = ATG_BRE_CIS: Attagene CIS-FACTORIAL HepG2 Assay for human Bone Morphogenetic Protein (BMP) Response Element (BRE) (AID 2282933); conditions: HepG2 BMP response element reporter, Attagene transcription factor profiling; actives raise or lower the signal
How it was run: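 Gain- or loss-of-signal was derived by bidirectional fitting against DMSO controls. The signal came from reporter mRNA, measured by RT-PCR and capillary electrophoresis, in HepG2 cells transiently carrying multiple reporter units and dosed for 24 h.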

[9] = target: Transcription factor E2F1 (Homo sapiens) (UniProt Q01094); experiment: ATG_E2F_CIS: Attagene CIS-FACTORIAL HepG2 Assay for human E2F Transcription Factor 1 (AID 2282935); conditions: HepG2 Attagene cis-reporter, E2F reporter RNA transcripts; actives raise or lower the signal
How it was run: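 Total RNA from 24 h-treated, reporter-transfected HepG2 cells undergoes DNase I treatment, oligo(dT) reverse transcription, PCR and 6-FAM primer extension before capillary electrophoresis.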

[10] = ATG_E_Box_CIS: Attagene CIS-FACTORIAL HepG2 Assay for human Enhancer Box (E-box) (AID 2282936); conditions: HepG2 E-box cis-reporter transcription, actives raise or lower the signal
How it was run: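 DMSO served as negative control and baseline for bidirectional fitting. Human hepatoma HepG2 cells, transiently transfected with cis-reporter constructs, were dosed 24 h; reporter mRNA read by RT-PCR and capillary electrophoresis.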

[11] = ATG_M_61_CIS: Attagene CIS-FACTORIAL HepG2 Assay for M61 Transcription Factor (Internal Marker) (AID 2282937); conditions: HepG2 Attagene CIS-FACTORIAL M61 internal marker reporter; actives raise or lower the signal
How it was run: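 Background-control endpoint: HepG2 cells with cis-regulated reporter constructs, 24 h exposure, reporter mRNA detected via fluorescent primer extension and capillary electrophoresis; values from bidirectional fitting with DMSO baseline.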

[12] = ATG_EGR_CIS: Attagene CIS-FACTORIAL HepG2 Assay for human Early Growth Response 1 (EGR1) (AID 2282938); conditions: HepG2 Attagene CIS-FACTORIAL EGR reporter mRNA; actives raise or lower the signal
How it was run: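 Endpoint derived by bidirectional fitting versus DMSO vehicle. Method: cis-promoter reporter units transfected into HepG2, 24 h dosing, RNA isolation, RT-PCR with 6-FAM primer extension and HpaI digestion, then capillary electrophoresis fluorescence detection.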

[13] = ATG_M_19_CIS: Attagene CIS-FACTORIAL HepG2 Assay for M19 Transcription Factor (Internal Marker) (AID 2282939); conditions: HepG2 Attagene CIS-FACTORIAL M19 internal marker reporter; actives raise or lower the signal
How it was run: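 Following a 24 h exposure, RNA from transfected HepG2 cells was reverse-transcribed, PCR-amplified with reporter-specific primers, end-labelled with 6-FAM and HpaI-digested before capillary separation. Values represent gain or loss versus DMSO.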

[14] = ATG_Ets_CIS: Attagene CIS-FACTORIAL HepG2 Assay for human Erythroblast Transformation Specific (ETS) (AID 2282941); conditions: HepG2 ETS cis-reporter transcription, actives raise or lower the signal
How it was run: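 HepG2 cells transiently transfected with cis-promoter reporter transcription units were dosed for 24 h; reporter mRNA was measured by RT-PCR, 6-FAM primer extension, HpaI digestion and capillary electrophoresis, with bidirectional fitting against DMSO baseline.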

[15] = target: Hepatocyte nuclear factor 3-beta (Homo sapiens) (UniProt Q9Y261); experiment: ATG_FoxA2_CIS: Attagene CIS-FACTORIAL HepG2 Assay for human Forkhead box A2 (FOXA2) (AID 2282942); conditions: HepG2 cis-reporter transcription factor activity, 24 h; actives raise or lower the signal
How it was run: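 Measured: reporter mRNA induction or loss in HepG2 transiently carrying multiple cis-regulated reporter units, 24 h after dosing. Quantified by RT-PCR plus capillary electrophoresis, normalised to DMSO.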

[16] = ATG_FoxO_CIS: Attagene CIS-FACTORIAL HepG2 Assay for human Forkhead box O (FoxO) (AID 2282943); conditions: HepG2 Attagene cis-reporter, FoxO element, mRNA; actives raise or lower the signal
How it was run: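 Endogenous transcription factor activity read from multiplexed cis-promoter reporter transcripts in transiently transfected HepG2, 24 h after dosing. Reporter RNA measured via RT-PCR plus capillary electrophoresis of FAM-labeled products; gain or loss relative to DMSO.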

[17] = ATG_GATA_CIS: Attagene CIS-FACTORIAL HepG2 Assay for human GATA Binding Protein (AID 2282944); conditions: HepG2 GATA cis-element reporter, Attagene multiplex mRNA; actives raise or lower the signal
How it was run: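 DMSO serves as negative control and baseline for bidirectional fitting of reporter mRNA changes. HepG2 cells bearing transiently transfected cis-promoter reporters were exposed 24 h; transcripts detected via RT-PCR and capillary electrophoresis.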

[18] = ATG_GLI_CIS: Attagene CIS-FACTORIAL HepG2 Assay for human Zinc Finger Protein GLI1 (AID 2282945); conditions: HepG2, Attagene cis-factorial reporter mRNA, GLI element; actives raise or lower the signal
How it was run: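 Bidirectional curve fits relative to DMSO, using reporter mRNA levels from RT-PCR plus capillary electrophoresis. Cells were HepG2 transiently carrying cis-regulated reporter constructs, harvested 24 h after dosing.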

Measured: AC50

CCAAT/enhancer-binding protein beta (Homo sapiens), sequence (P17676 whole entry, looked up, the tested form may be a part): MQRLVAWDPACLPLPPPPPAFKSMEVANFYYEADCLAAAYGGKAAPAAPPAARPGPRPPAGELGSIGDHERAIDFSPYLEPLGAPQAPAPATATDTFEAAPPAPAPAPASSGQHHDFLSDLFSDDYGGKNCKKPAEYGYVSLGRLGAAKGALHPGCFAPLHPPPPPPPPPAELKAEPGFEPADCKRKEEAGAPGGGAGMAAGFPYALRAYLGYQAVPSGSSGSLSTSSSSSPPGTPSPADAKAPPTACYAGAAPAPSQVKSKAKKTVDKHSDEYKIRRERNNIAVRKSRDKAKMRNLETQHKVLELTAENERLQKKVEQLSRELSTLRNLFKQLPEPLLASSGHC
Transcription factor E2F1 (Homo sapiens), sequence (Q01094 whole entry, looked up): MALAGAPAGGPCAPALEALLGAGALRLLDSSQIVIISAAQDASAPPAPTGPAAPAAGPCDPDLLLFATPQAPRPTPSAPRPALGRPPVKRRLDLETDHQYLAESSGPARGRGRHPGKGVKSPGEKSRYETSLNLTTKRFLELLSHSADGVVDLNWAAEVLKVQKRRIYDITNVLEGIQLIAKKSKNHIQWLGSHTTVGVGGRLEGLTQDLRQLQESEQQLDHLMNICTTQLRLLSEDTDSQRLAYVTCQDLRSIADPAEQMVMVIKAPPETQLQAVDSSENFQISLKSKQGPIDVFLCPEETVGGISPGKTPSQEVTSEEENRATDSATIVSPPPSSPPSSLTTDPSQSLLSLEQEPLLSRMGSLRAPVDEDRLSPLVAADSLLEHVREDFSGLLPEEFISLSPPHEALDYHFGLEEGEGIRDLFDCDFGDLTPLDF
Hepatocyte nuclear factor 3-beta (Homo sapiens), sequence (Q9Y261 whole entry, looked up): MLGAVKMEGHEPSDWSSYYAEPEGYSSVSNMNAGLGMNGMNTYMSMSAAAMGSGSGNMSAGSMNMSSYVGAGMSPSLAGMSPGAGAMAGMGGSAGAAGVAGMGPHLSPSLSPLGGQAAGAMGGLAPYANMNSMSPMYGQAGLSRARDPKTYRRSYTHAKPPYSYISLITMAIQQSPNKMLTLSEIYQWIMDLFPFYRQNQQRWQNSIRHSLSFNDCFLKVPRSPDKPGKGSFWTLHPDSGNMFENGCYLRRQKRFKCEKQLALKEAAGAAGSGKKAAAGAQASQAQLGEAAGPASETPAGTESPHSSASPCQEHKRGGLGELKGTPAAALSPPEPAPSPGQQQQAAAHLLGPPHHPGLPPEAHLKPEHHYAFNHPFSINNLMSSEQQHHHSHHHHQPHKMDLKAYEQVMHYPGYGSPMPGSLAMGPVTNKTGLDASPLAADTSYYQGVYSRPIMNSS
Aryl hydrocarbon receptor (Homo sapiens), sequence (P35869 whole entry, looked up): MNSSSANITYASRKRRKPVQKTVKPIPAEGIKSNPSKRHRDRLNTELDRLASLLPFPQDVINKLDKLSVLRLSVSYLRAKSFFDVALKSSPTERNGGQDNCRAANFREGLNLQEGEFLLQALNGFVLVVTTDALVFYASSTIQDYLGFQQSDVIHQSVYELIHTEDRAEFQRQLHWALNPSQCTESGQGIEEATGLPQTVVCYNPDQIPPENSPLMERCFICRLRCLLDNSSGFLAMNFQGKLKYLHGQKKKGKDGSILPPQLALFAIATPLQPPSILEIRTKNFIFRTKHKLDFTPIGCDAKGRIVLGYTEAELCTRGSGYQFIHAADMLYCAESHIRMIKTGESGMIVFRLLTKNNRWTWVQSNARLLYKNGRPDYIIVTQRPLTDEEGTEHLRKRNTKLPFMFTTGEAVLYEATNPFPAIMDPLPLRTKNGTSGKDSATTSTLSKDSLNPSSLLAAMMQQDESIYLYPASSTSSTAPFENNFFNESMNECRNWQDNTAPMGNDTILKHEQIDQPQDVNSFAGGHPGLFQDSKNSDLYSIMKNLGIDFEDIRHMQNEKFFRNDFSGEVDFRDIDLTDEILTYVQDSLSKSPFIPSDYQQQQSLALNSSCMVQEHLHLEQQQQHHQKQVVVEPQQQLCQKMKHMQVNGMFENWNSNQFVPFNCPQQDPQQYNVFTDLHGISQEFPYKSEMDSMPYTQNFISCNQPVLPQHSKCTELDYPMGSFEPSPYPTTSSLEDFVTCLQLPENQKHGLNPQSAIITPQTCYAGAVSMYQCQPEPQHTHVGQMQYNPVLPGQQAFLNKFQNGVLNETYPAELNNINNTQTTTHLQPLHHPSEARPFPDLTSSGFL

CC1(C)[C@H]2CC[C@]1(C)[C@H](O)C2
inactive: [1] | [2] | [3] | [4] | [5] | [6] | [7] | [8] | [9] | [10] | [11] | [12] | [13] | [14] | [15] | [16] | [17] | [18]

Cc1c(Cl)c(=O)oc2cc(O)ccc12
inactive: [1] | [4] | [5] | [6] | [7] | [8] | [9] | [10] | [11] | [12] | [13] | [14] | [15] | [16] | [18]
active: [2] 129 µM | [3] 63 µM

CCCC/C=C\CCCCCCCCCC=O
inactive: [1] | [2] | [3] | [4] | [5] | [6] | [7] | [8] | [9] | [10] | [11] | [12] | [13] | [14] | [15] | [16] | [18]

C=C[Si](OCC)(OCC)OCC
inactive: [1] | [2] | [3] | [4] | [5] | [6] | [7] | [8] | [9] | [10] | [11] | [12] | [13] | [14] | [15] | [16] | [17] | [18]

NC(=O)NC1NC(=O)NC1=O (configuration not stated)
inactive: [1] | [2] | [3] | [4] | [5] | [6] | [7] | [8] | [9] | [10] | [11] | [12] | [13] | [14] | [15] | [16] | [17] | [18]

COc1cc(C(C)(C)C)c(O)c(C(C)(C)C)c1
inactive: [1] | [2] | [3] | [4] | [5] | [6] | [7] | [8] | [9] | [10] | [11] | [12] | [13] | [14] | [15] | [16] | [17] | [18]

COCCOCCOCCOCCOCCO
inactive: [1] | [2] | [3] | [4] | [5] | [6] | [7] | [8] | [9] | [10] | [11] | [12] | [13] | [14] | [15] | [16] | [17] | [18]

COc1ccc(O)cc1
inactive: [1] | [2] | [3] | [4] | [5] | [6] | [7] | [8] | [9] | [10] | [11] | [12] | [13] | [14] | [15] | [16] | [17] | [18]
